Consider 22 molecules from PubChem BioAssay (NCATS).

In one assay the test system is TAB113. The assay can be described thus: qHTS profiling for inhibitors of Plasmodium falciparum proliferation (AID 504749). Also: nearly all actives have a fitted effect of over 60% in size. Also: potency is read from the fitted curve at half-maximal effect. The note with it: P. falciparum in erythrocytes, SYBR Green DNA, 72 h; series mostly up to 28.7 µM. A digest of the protocol:
(§1)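 P. falciparum-infected erythrocytes (0.3% parasitemia, 2.5% hematocrit) incubated with compound 72 h at 37 C, 5% CO2. Parasite DNA detected by SYBR Green after lysis, overnight at room temperature; normalised to 0.29 uM artemisinin and DMSO.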

The test system of the next assay is TAB165. Described as above. As to conditions: P. falciparum in erythrocytes, SYBR Green DNA, 72 h; series mostly up to 28.7 µM. Summed up:
as §1

A further assay relates to W2. The assay is described as above. The note with it: P. falciparum in erythrocytes, SYBR Green DNA, 72 h; series mostly up to 28.7 µM. A digest of the protocol:
as §1

Assay [1] concerns HaCat. Nature of the assay: Cytotoxic Profiling of Annotated Libraries Using Quantitative High-Throughput Screening (AID 1296008). Also: nearly all actives have a fitted effect of over 60% in size. As to max response: % is scaled to controls: 0 for no effect and ±100 for the full control effect. As to conditions: Five cell lines viability, CellTiter-Glo ATP luminescence, 48-72 h; max response: stronger effect = lower value. Summed up:
(§2)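 Cells exposed to compounds for 48 or 72 hr at 37 degrees Celsius. Viability read as ATP-coupled luminescence with CellTiter-Glo after 10 min at room temperature.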

The test system of the next assay is KB-3-1. Described as above. The note with it: Five cell lines viability, CellTiter-Glo ATP luminescence, 48-72 h; max response: stronger effect = lower value. Summed up:
as §2

Assay [2] relates to HACAT. Nature of the assay: qHTS assay to identify novel small-molecules to repurpose for Merkel cell carcinoma treatment (AID 1296009). Also: nearly all actives have a fitted effect of over 60% in size. Also: potency is read from the fitted curve at half-maximal effect. The note with it: MCC and control cell lines, CellTiter-Glo viability, 72 h; at 44.8 µM (top of the series) unless noted. A digest of the protocol:
(§3)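 Cells were treated for 72 hr at 37 degree celsius with compounds in 8- or 11-point dose response. Viability was read by CellTiter-Glo luminescence, normalized to no-cell (cytotoxicity) and DMSO controls.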
On the technique in general: qHTS replaces the single test concentration by a dilution series.

A further assay relates to MKL-1. The assay is described as above. As to conditions: MCC and control cell lines, CellTiter-Glo viability, 72 h; series mostly up to 46 µM. Summed up: as §3
The test system of another assay is MKL-2. Described as above. The note with it: MCC and control cell lines, CellTiter-Glo viability, 72 h; series mostly up to 46 µM. A digest of the protocol: as §3
For orientation: Cellular ATP, detected with luciferase, serves as a proxy for viable cell number.

The next assay concerns WaGa. Described as above. The note with it: MCC and control cell lines, CellTiter-Glo viability, 72 h; series mostly up to 46 µM. A digest of the protocol: as §3
In another assay the test system is C33A. Nature of the assay: Primary qHTS to identify gynecologic anti-cancer compounds using libraries of approved drugs and bioactive compounds (AID 1345084). Also: % is scaled to controls: 0 for no effect and ±100 for the full control effect; nearly all actives have a fitted effect of over 55% in size. As to conditions: Gynecologic cancer cell panel viability, ATPlite luminescence, 48 h; series mostly up to 57.5 µM. Summed up: (§4)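 Cells, 1,000 per well, were allowed to settle for 16 h at 37 C before compound addition. Five concentrations were tested for 48 h, and viability was read by ATPlite luminescence after 15 min at room temperature.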

For a further assay, the system named is CAOV3. Described as above. As to conditions: Gynecologic cancer cell panel viability, ATPlite luminescence, 48 h; series mostly up to 57.5 µM. Summed up: as §4
Another assay relates to CASKI. The description is as above. The note with it: Gynecologic cancer cell panel viability, ATPlite luminescence, 48 h; series mostly up to 57.5 µM. A digest of the protocol:
as §4

A further assay concerns MCC-13. Nature of the assay: qHTS assay to identify novel small-molecules to repurpose for Merkel cell carcinoma treatment (AID 1296009). Also: nearly all actives have a fitted effect of over 60% in size. Also: potency is read from the fitted curve at half-maximal effect. As to conditions: MCC and control cell lines, CellTiter-Glo viability, 72 h; series mostly up to 46 µM. A digest of the protocol: as §3
Another assay relates to MCC-26. Described as above. As to conditions: MCC and control cell lines, CellTiter-Glo viability, 72 h; series mostly up to 46 µM. Summed up: as §3
The next assay concerns UISO. Described as above. The note with it: MCC and control cell lines, CellTiter-Glo viability, 72 h; series mostly up to 46 µM. Summed up: as §3
In a further assay the test system is NIH3T3. Nature of the assay: Cytotoxic Profiling of Annotated Libraries Using Quantitative High-Throughput Screening (AID 1296008). Also: nearly all actives have a fitted effect of over 60% in size. As to max response: % is scaled to controls: 0 for no effect and ±100 for the full control effect. As to conditions: Five cell lines viability, CellTiter-Glo ATP luminescence, 48-72 h; max response: stronger effect = lower value. A digest of the protocol:
as §2

Results filed as inconclusive are left out. Unmarked numbers belong to inactive results. Active and inactive are the calls of the source. Calls follow the shape of the dose curve; as a rule, active = well fitted curve in the direction sought with a large enough effect; inconclusive = small, poorly fitted or top-dose-only effect, or another doubt; inactive = no such curve, though single readings can be large; an effect the other way counts as inactive or inconclusive.

Turning to `O=C(CCN1CCC(c2ccccc2)C1)c1ccc2c(c1)OCCO2` (stereo not drawn), the Potency result in the assay on TAB113, in the assay with TAB165, in the assay on W2, in the assay on C33A, with CAOV3 and in the assay on CASKI was “inactive” in each case. Moreover, the molecule was called inactive in the assay with HaCat [1] and in the assay with HACAT [2]. Besides, the max response in the assay on KB-3-1 is -5.38%. The Potency was 2.66 µM (active) in the assay with MKL-1, 0.841 µM (active) with MKL-2 and 2.99 µM (active) in the assay on WaGa.
For the molecule `CCN(CC)CCOC(=O)C(c1ccccc1)C1CCCCC1` (stereo not drawn), the Potency entry in the assay with TAB165, in the assay on MCC-13, in the assay on MCC-26, in the assay with MKL-1, in the assay with UISO and in the assay on WaGa was “inactive” in each case. Moreover, the Potency result in the assay with C33A and in the assay on CASKI was “inactive” each time. In addition, the Potency in the assay with W2 was 7.57 µM (active). In addition, the call in the assay with HaCat [1] and in the assay on HACAT [2] was inactive. Moreover, the max response in the assay on KB-3-1 is -2.77%.
Turning to `CCC(NC(C)C)C(O)c1ccc(O)c(O)c1` (stereo not drawn), the max response in the assay with KB-3-1 was -9.53%.
Consider `Oc1c(I)cc(Cl)c2cccnc12`, for which the Potency with TAB165 is 12.6 µM (active); in the assay on MKL-2 it was 7.5 µM (active); in the assay with UISO it was 16.8 µM (active); in the assay on WaGa it was 23.7 µM (active). Besides, the Potency entry with W2, in the assay on CAOV3 and in the assay on CASKI was “inactive” throughout. Further, the call in the assay with HaCat [1] and in the assay on HACAT [2] was inactive. Besides, the max response with KB-3-1 was -8.86%.
For the molecule `Cc1c(C)n(Cc2ccccc2)c2ccc(C(=O)OCCN(C)C)cc12`, the Potency entry with TAB113, in the assay on TAB165, in the assay with MCC-13, in the assay with MKL-1, in the assay on UISO and in the assay on WaGa was “inactive” throughout. For the same molecule, the Potency entry with C33A and with CASKI was “inactive” in each case. Also, the result in the assay with HaCat [1] and in the assay with HACAT [2] was inactive. Moreover, the max response in the assay with KB-3-1 was 1.73%.
For `Oc1c(I)cc(I)c2cccnc12`, the Potency result with TAB113, with MCC-13, in the assay with MCC-26, in the assay on C33A, with CAOV3 and with CASKI was “inactive” throughout. For the same molecule, the outcome in the assay on HaCat [1] and with HACAT [2] was inactive. For the same molecule, the max response with KB-3-1 was -18.8%. Further, the Potency was 18.8 µM (active) in the assay on MKL-1 and 11.9 µM (active) in the assay with MKL-2.
Consider `CN(C)/N=N/c1nc[nH]c1C(N)=O`, for which the Potency entry in the assay on TAB113, in the assay with TAB165, with W2, with MCC-13, with MCC-26 and in the assay with MKL-1 was “inactive” throughout. Besides, the max response with KB-3-1 was -8.2%.
As for `CN(C(=O)CN(CCO)CC(=O)N(C)C(C)(C)Cc1ccccc1)C(C)(C)Cc1ccccc1`, the Potency result with TAB113, with MCC-26, in the assay on C33A and in the assay on CASKI was “inactive” each time. Also, the Potency is 3.61 µM (active) in the assay with W2 and 16.8 µM (active) with MKL-2. The values for the max response in the assay on HaCat [1] and in the assay with KB-3-1 were -0.203% and -13.8%, respectively.
`CCCCCCCCCCOCC(O)CN` (stereo not drawn): the Potency result in the assay with TAB113 and with MCC-26 was “inactive” throughout. In the assay with KB-3-1, the max response was -10.6%. Moreover, the Potency in the assay on MKL-2 was 23.7 µM (active).
Turning to `Clc1ccc2c(c1)CCc1cccnc1C2=C1CCNCC1`, the Potency in the assay on W2 is 3.38 µM (active); in the assay with MKL-2, 26.6 µM (active). Besides, the values for the max response with HaCat [1] and with KB-3-1 were -1.5% and -7.06%, respectively. The Potency result with MCC-13, in the assay with MCC-26 and in the assay with C33A was “inactive” each time.
For `CCCSS/C(CCO)=C(\C)N(C=O)Cc1cnc(C)nc1N`, the max response with KB-3-1 is 33.8%. The Potency is 26.6 µM (active) with MCC-26, 21.1 µM (active) in the assay on MKL-1, 6.68 µM (active) in the assay on MKL-2 and 29.9 µM (active) with UISO. In addition, the Potency entry with C33A, in the assay with CAOV3 and with CASKI was “inactive” throughout.
Consider `COc1cc(N)c(Cl)cc1C(=O)NC1CCN(CCCOc2ccc(F)cc2)CC1OC` (stereo not drawn), for which the max response in the assay with HaCat [1] is -1.88%; with KB-3-1 it was 6.35%. Besides, the Potency entry in the assay with MCC-13, with MCC-26, in the assay with MKL-1, in the assay with WaGa, with C33A and with CAOV3 was “inactive” throughout. In addition, the Potency entry in the assay with CASKI was “inactive”.
`CN1CCCC(CC2c3ccccc3Sc3ccccc32)C1` (stereo not drawn): the max response in the assay on HaCat [1] is 2.06%; in the assay with KB-3-1 it was 7.2%. Further, the Potency entry in the assay with MCC-26 and in the assay on CASKI was “inactive” in each case. In addition, the Potency in the assay with MKL-2 and in the assay with UISO was 23.7 µM (active) each time.
Take `CCCCCCCCCCCCCCNCCO`: the Potency result with TAB113, in the assay on TAB165, with MCC-13, in the assay on WaGa and in the assay on CASKI was “inactive” each time. Moreover, the Potency in the assay on W2 was 9.53 µM (active). The max response in the assay with KB-3-1 is 5.95%.
As for `Oc1ccc(Cl)cc1Sc1cc(Cl)ccc1O`, the max response with HaCat [1] is 2%; in the assay on NIH3T3 it was -21.9%. The Potency result in the assay with MCC-26, in the assay with CAOV3 and with CASKI was “inactive” each time. Further, the Potency in the assay on MKL-1 was 21.1 µM (active); with UISO, 18.8 µM (active); in the assay with WaGa it was 21.1 µM (active).
In the case of `CNCC[C@@H](Oc1ccccc1C)c1ccccc1`, the max response is 1.42% in the assay on HaCat [1] and -7.4% with KB-3-1. The Potency entry in the assay on MCC-13, with MCC-26, in the assay with MKL-1, in the assay on MKL-2, in the assay on UISO and in the assay with WaGa was “inactive” throughout. The Potency entry in the assay on C33A, in the assay on CAOV3 and with CASKI was “inactive” each time.
`CCCCCCc1ccc(O)cc1O`: the Potency entry in the assay on TAB113, with TAB165, in the assay on W2, in the assay on MCC-13, in the assay with MCC-26 and in the assay on MKL-1 was “inactive” in each case. Besides, the Potency entry in the assay with MKL-2, with UISO, in the assay on WaGa, in the assay with C33A, with CAOV3 and in the assay with CASKI was “inactive” each time. Moreover, the max response with KB-3-1 is 0.129%; in the assay on NIH3T3 it was 4.72%.
As for `CCCCN1CCCC1C(=O)Nc1c(C)cc(C)cc1C` (stereo not drawn), the Potency result with TAB113, in the assay on TAB165, in the assay with MCC-13, with MCC-26, in the assay with MKL-1 and in the assay with MKL-2 was “inactive” throughout. Also, the Potency entry with UISO, in the assay on WaGa, in the assay with C33A, with CAOV3 and in the assay with CASKI was “inactive” each time. Also, the max response in the assay with KB-3-1 was -0.66%; in the assay on NIH3T3 it was -4.8%.
Regarding `CC(C)COC(=O)OCN1C(=O)CN(CCN2CC(=O)N(COC(=O)OCC(C)C)C(=O)C2)CC1=O`, the Potency entry in the assay on TAB113, with TAB165 and in the assay with W2 was “inactive” throughout. Moreover, the max response with KB-3-1 was 6.86%.
With `CC(C)C[C@H]1C(=O)N2CCC[C@H]2[C@]2(O)O[C@](NC(=O)[C@@H]3C=C4c5cccc6[nH]c(Br)c(c56)C[C@H]4N(C)C3)(C(C)C)C(=O)N12`, the max response in the assay on KB-3-1 is 3.47%.
Same read-out and setting: the result for `CCCC1O[C@@H]2C[C@H]3[C@@H]4CCC5=CC(=O)C=C[C@]5(C)[C@H]4[C@@H](O)C[C@]3(C)[C@]2(C(=O)CO)O1` (stereo partly drawn) reads 0.499%.
As for `CC/C(=C(/CC)c1ccc(O)cc1)c1ccc(O)cc1`, the max response in the assay with KB-3-1 was -22.7%; in the assay on NIH3T3, -25.4%. Also, the Potency entry with MCC-13, in the assay with MCC-26, in the assay with MKL-1, in the assay with C33A, in the assay with CAOV3 and with CASKI was “inactive” throughout.
